The target in one test is POU1 (OCT1 POU domain) (human, UniProt P14859 260-458). Description: EMSA-SELEX-seq; no BOB1; 20 mM Tris-HCl pH 7.6, 140 mM NaCl, 10% glycerol, 0.5 mM EDTA, 0.05% Triton X-100, 0.1 mg/mL BSA, 0.1 mg/mL poly(dI-dC), 5 mM DTT, room temperature, 20 min; high values mean tight binding. The note with it: protein: recombinant; dsDNA, one strand shown. The method in brief: (§1)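 After expression in E. coli BL21, tagged POU-domain proteins were purified under denaturing conditions and then renatured. Each binding reaction held 30 ng protein and 300 ng of a PCR-amplified double-stranded random 35-nt library in 20 μL Tris–HCl pH 7.6 binding buffer, with or without 28 ng coactivator protein, for 20 min at RT. Bands holding complexes were cut from native 6% PAGE, eluted and PCR-amplified across four rounds, and the output was Illumina-sequenced. The value given for binding preference is the share, in percent, of sequenced 8-mers fitting a motif pattern.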
Sequence of POU1 (OCT1 POU domain) (P14859 260-458): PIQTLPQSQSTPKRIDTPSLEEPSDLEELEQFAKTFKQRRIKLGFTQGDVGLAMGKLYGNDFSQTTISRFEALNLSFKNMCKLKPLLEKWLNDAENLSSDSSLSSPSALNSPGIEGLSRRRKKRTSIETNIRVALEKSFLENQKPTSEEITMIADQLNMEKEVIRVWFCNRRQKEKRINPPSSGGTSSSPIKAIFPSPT
For orientation: In EMSA bound probe runs differently from free probe, usually more slowly.

The next test deals with T1, POU2 (OCT2 POU domain) (human, UniProt P09086 175-386).
T1 sequence: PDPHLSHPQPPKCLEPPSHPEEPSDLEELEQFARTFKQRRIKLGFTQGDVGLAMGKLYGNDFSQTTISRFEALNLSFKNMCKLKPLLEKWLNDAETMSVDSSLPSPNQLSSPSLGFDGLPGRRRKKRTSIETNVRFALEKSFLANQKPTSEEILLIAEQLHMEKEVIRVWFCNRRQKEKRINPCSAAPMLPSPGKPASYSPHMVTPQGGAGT
The test is described as above. The note with it: protein: recombinant; dsDNA, one strand shown. The method in brief: as §1

The target of test [1] is POU1 (OCT1 POU domain);BOB1 (OBF1, OCA-B) (human;human, UniProt P14859;Q16633 260-458;1-256, |). Nature of the test: EMSA-SELEX-seq; with BOB1 (ternary complex band); 20 mM Tris-HCl pH 7.6, 140 mM NaCl, 10% glycerol, 0.5 mM EDTA, 0.05% Triton X-100, 0.1 mg/mL BSA, 0.1 mg/mL poly(dI-dC), 5 mM DTT, room temperature, 20 min; high values mean tight binding. The settings on record: protein: recombinant;recombinant; copies: 1;1; dsDNA, one strand shown. The method in brief: as §1

In test [2] the target is T2, POU2 (OCT2 POU domain);BOB1 (OBF1, OCA-B) (human;human, UniProt P09086;Q16633 175-386;1-256, |).
T2 sequence 1: T1 sequence
T2 sequence 2: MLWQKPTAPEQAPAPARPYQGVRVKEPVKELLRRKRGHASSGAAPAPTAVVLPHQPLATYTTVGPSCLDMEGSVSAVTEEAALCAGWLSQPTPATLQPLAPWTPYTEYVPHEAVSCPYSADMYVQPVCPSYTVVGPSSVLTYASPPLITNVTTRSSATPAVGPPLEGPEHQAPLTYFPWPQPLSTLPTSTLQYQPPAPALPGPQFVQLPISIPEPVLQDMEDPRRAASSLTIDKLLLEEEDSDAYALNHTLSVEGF
The test is described as above. The settings on record: protein: recombinant;recombinant; copies: 1;1; dsDNA, one strand shown. The method in brief:
as §1

As to AACTCAAC, the binding signal was 0.0168 % of ANNNNAAN 8-mers in the test with POU1 (OCT1 POU domain), 0.0288 % of ANNNNAAN 8-mers in the test with POU2 (OCT2 POU domain), 0.0172 % of ANNNNAAN 8-mers in test [1] and 0.0182 % of ANNNNAAN 8-mers in test [2].

Consider ACGCGAAA, for which the binding signal with POU1 (OCT1 POU domain) is 0.0179 % of ANNNNAAN 8-mers; with POU2 (OCT2 POU domain), 0.0265 % of ANNNNAAN 8-mers; in test [1], 0.0211 % of ANNNNAAN 8-mers; in test [2] it was 0.0314 % of ANNNNAAN 8-mers.

Take AGGAAAAC: the binding signal was 0.0591 % of ANNNNAAN 8-mers in the test with POU1 (OCT1 POU domain), 0.0552 % of ANNNNAAN 8-mers with POU2 (OCT2 POU domain), 0.0839 % of ANNNNAAN 8-mers in test [1] and 0.0636 % of ANNNNAAN 8-mers in test [2].

Consider AAATTAAC, for which the binding signal with POU1 (OCT1 POU domain) is 0.334 % of ANNNNAAN 8-mers; with POU2 (OCT2 POU domain), 0.33 % of ANNNNAAN 8-mers; in test [1] it was 0.188 % of ANNNNAAN 8-mers; in test [2] it was 0.196 % of ANNNNAAN 8-mers.

AGTGAAAA: the binding signal with POU1 (OCT1 POU domain) was 0.0698 % of ANNNNAAN 8-mers; with POU2 (OCT2 POU domain), 0.0685 % of ANNNNAAN 8-mers; in test [1], 0.0956 % of ANNNNAAN 8-mers; in test [2] it was 0.0685 % of ANNNNAAN 8-mers.

Take AGAAGAAC: the binding signal in the test with POU1 (OCT1 POU domain) was 0.0191 % of ANNNNAAN 8-mers; with POU2 (OCT2 POU domain), 0.0288 % of ANNNNAAN 8-mers; in test [1], 0.0176 % of ANNNNAAN 8-mers; in test [2] it was 0.0256 % of ANNNNAAN 8-mers.

As to AAGGCAAC, the binding signal in the test with POU1 (OCT1 POU domain) was 0.0187 % of ANNNNAAN 8-mers; with POU2 (OCT2 POU domain) it was 0.0167 % of ANNNNAAN 8-mers; in test [1], 0.0195 % of ANNNNAAN 8-mers; in test [2], 0.0264 % of ANNNNAAN 8-mers.

With AGGATAAT, the binding signal in the test with POU1 (OCT1 POU domain) was 0.168 % of ANNNNAAN 8-mers; with POU2 (OCT2 POU domain), 0.209 % of ANNNNAAN 8-mers; in test [1] it was 0.0952 % of ANNNNAAN 8-mers; in test [2] it was 0.106 % of ANNNNAAN 8-mers.

As for ACTGTAAC, the binding signal with POU1 (OCT1 POU domain) was 0.0175 % of ANNNNAAN 8-mers; with POU2 (OCT2 POU domain), 0.0224 % of ANNNNAAN 8-mers; in test [1], 0.0203 % of ANNNNAAN 8-mers; in test [2] it was 0.0165 % of ANNNNAAN 8-mers.

For the sequence ATCTCAAT, the binding signal in the test with POU1 (OCT1 POU domain) was 0.0561 % of ANNNNAAN 8-mers; in the test with POU2 (OCT2 POU domain), 0.0846 % of ANNNNAAN 8-mers; in test [1], 0.0558 % of ANNNNAAN 8-mers; in test [2] it was 0.0768 % of ANNNNAAN 8-mers.

Turning to ATGAAAAT, the binding signal in the test with POU1 (OCT1 POU domain) is 0.373 % of ANNNNAAN 8-mers; with POU2 (OCT2 POU domain), 0.304 % of ANNNNAAN 8-mers; in test [1], 0.619 % of ANNNNAAN 8-mers; in test [2] it was 0.518 % of ANNNNAAN 8-mers.

As to ACCCAAAG, the binding signal with POU1 (OCT1 POU domain) is 0.0198 % of ANNNNAAN 8-mers; with POU2 (OCT2 POU domain), 0.0184 % of ANNNNAAN 8-mers; in test [1], 0.0203 % of ANNNNAAN 8-mers; in test [2], 0.0206 % of ANNNNAAN 8-mers.

For the sequence ACGAAAAC, the binding signal is 0.0256 % of ANNNNAAN 8-mers with POU1 (OCT1 POU domain), 0.0259 % of ANNNNAAN 8-mers with POU2 (OCT2 POU domain), 0.0289 % of ANNNNAAN 8-mers in test [1] and 0.0264 % of ANNNNAAN 8-mers in test [2].

With AGACAAAC, the binding signal with POU1 (OCT1 POU domain) is 0.0313 % of ANNNNAAN 8-mers; with POU2 (OCT2 POU domain), 0.0265 % of ANNNNAAN 8-mers; in test [1], 0.0414 % of ANNNNAAN 8-mers; in test [2], 0.0322 % of ANNNNAAN 8-mers.

Turning to AGTATAAT, the binding signal was 0.192 % of ANNNNAAN 8-mers in the test with POU1 (OCT1 POU domain), 0.289 % of ANNNNAAN 8-mers in the test with POU2 (OCT2 POU domain), 0.0866 % of ANNNNAAN 8-mers in test [1] and 0.121 % of ANNNNAAN 8-mers in test [2].

As for AGTCAAAA, the binding signal was 0.164 % of ANNNNAAN 8-mers with POU1 (OCT1 POU domain), 0.117 % of ANNNNAAN 8-mers in the test with POU2 (OCT2 POU domain), 0.265 % of ANNNNAAN 8-mers in test [1] and 0.115 % of ANNNNAAN 8-mers in test [2].

ATCGAAAT: the binding signal in the test with POU1 (OCT1 POU domain) is 0.0694 % of ANNNNAAN 8-mers; in the test with POU2 (OCT2 POU domain), 0.0633 % of ANNNNAAN 8-mers; in test [1], 0.0777 % of ANNNNAAN 8-mers; in test [2], 0.0512 % of ANNNNAAN 8-mers.

Consider AATCTAAA, for which the binding signal with POU1 (OCT1 POU domain) was 0.107 % of ANNNNAAN 8-mers; with POU2 (OCT2 POU domain) it was 0.129 % of ANNNNAAN 8-mers; in test [1], 0.0726 % of ANNNNAAN 8-mers; in test [2], 0.0669 % of ANNNNAAN 8-mers.

In the case of ACAAGAAC, the binding signal is 0.0214 % of ANNNNAAN 8-mers with POU1 (OCT1 POU domain), 0.0201 % of ANNNNAAN 8-mers in the test with POU2 (OCT2 POU domain), 0.0144 % of ANNNNAAN 8-mers in test [1] and 0.0297 % of ANNNNAAN 8-mers in test [2].

Regarding AAGGGAAT, the binding signal was 0.115 % of ANNNNAAN 8-mers with POU1 (OCT1 POU domain), 0.121 % of ANNNNAAN 8-mers with POU2 (OCT2 POU domain), 0.0765 % of ANNNNAAN 8-mers in test [1] and 0.0908 % of ANNNNAAN 8-mers in test [2].

Take AGGTGAAG: the binding signal with POU1 (OCT1 POU domain) is 0.04 % of ANNNNAAN 8-mers; with POU2 (OCT2 POU domain), 0.0386 % of ANNNNAAN 8-mers; in test [1] it was 0.0339 % of ANNNNAAN 8-mers; in test [2], 0.0471 % of ANNNNAAN 8-mers.

Turning to ATACCAAT, the binding signal with POU1 (OCT1 POU domain) was 0.0465 % of ANNNNAAN 8-mers; in the test with POU2 (OCT2 POU domain), 0.0518 % of ANNNNAAN 8-mers; in test [1], 0.0394 % of ANNNNAAN 8-mers; in test [2], 0.0471 % of ANNNNAAN 8-mers.

For the sequence ATCTGAAT, the binding signal is 0.201 % of ANNNNAAN 8-mers with POU1 (OCT1 POU domain), 0.232 % of ANNNNAAN 8-mers in the test with POU2 (OCT2 POU domain), 0.102 % of ANNNNAAN 8-mers in test [1] and 0.126 % of ANNNNAAN 8-mers in test [2].

Turning to ATGGAAAT, the binding signal in the test with POU1 (OCT1 POU domain) was 0.943 % of ANNNNAAN 8-mers; in the test with POU2 (OCT2 POU domain), 0.723 % of ANNNNAAN 8-mers; in test [1], 0.958 % of ANNNNAAN 8-mers; in test [2], 0.982 % of ANNNNAAN 8-mers.

As to AAGATAAG, the binding signal with POU1 (OCT1 POU domain) was 0.045 % of ANNNNAAN 8-mers; in the test with POU2 (OCT2 POU domain) it was 0.0593 % of ANNNNAAN 8-mers; in test [1] it was 0.046 % of ANNNNAAN 8-mers; in test [2], 0.0429 % of ANNNNAAN 8-mers.

Regarding ATCCCAAA, the binding signal was 0.0263 % of ANNNNAAN 8-mers with POU1 (OCT1 POU domain), 0.0253 % of ANNNNAAN 8-mers with POU2 (OCT2 POU domain), 0.0343 % of ANNNNAAN 8-mers in test [1] and 0.0297 % of ANNNNAAN 8-mers in test [2].

As for ATGATAAC, the binding signal with POU1 (OCT1 POU domain) was 0.0339 % of ANNNNAAN 8-mers; in the test with POU2 (OCT2 POU domain) it was 0.0489 % of ANNNNAAN 8-mers; in test [1], 0.0332 % of ANNNNAAN 8-mers; in test [2], 0.0479 % of ANNNNAAN 8-mers.

As for AGAAAAAG, the binding signal with POU1 (OCT1 POU domain) was 0.0534 % of ANNNNAAN 8-mers; with POU2 (OCT2 POU domain) it was 0.0581 % of ANNNNAAN 8-mers; in test [1], 0.0468 % of ANNNNAAN 8-mers; in test [2], 0.0421 % of ANNNNAAN 8-mers.

With AGAAAAAC, the binding signal in the test with POU1 (OCT1 POU domain) is 0.04 % of ANNNNAAN 8-mers; with POU2 (OCT2 POU domain), 0.0368 % of ANNNNAAN 8-mers; in test [1] it was 0.0519 % of ANNNNAAN 8-mers; in test [2] it was 0.0396 % of ANNNNAAN 8-mers.

For AAGTCAAT, the binding signal was 0.0667 % of ANNNNAAN 8-mers with POU1 (OCT1 POU domain), 0.0731 % of ANNNNAAN 8-mers in the test with POU2 (OCT2 POU domain), 0.0535 % of ANNNNAAN 8-mers in test [1] and 0.0677 % of ANNNNAAN 8-mers in test [2].

For the origin of these results see PMC10812921, “Transcriptional Coactivator BOB1 (OBF1, OCA-B) Modulates the Specificity of DNA Recognition by the POU-Domain Factors OCT1 and OCT2 in a Monomeric Configuration”.
